Results published in PubChem BioAssay (Tox21).
Records with an inconclusive call do not appear. Values without a mark were called inactive. The source made the active and inactive calls. Calls come from the whole dose curve; as a rule, active = well fitted curve in the direction sought with a large enough effect in the repeat runs; inconclusive = weak or mixed curves; inactive = no such curve, though single readings can be large; an effect the other way counts as inactive or inconclusive.

Assay: Caspase-3/7 induction in HepG2 cells by small molecules, qHTS assay (AID 1346978); note: nearly all actives have a fitted effect of over 15% in size
Conditions: HepG2 caspase-3/7 activation, Caspase-Glo luminescence, 17 h; series mostly up to 92.4 µM; caspase activation: at the top concentration
How it was run: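 Wild-type HepG2 cells, 2,000/well, settled 5 hr at 37 C and 5% CO2, then compound-treated for 17 hr; caspase-3/7 activity read by luminescent Caspase-Glo 3/7 after 30 min at room temperature.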
% is set by controls: 0 for no effect and ±100 for the full control effect.

Structure (SMILES)	caspase activation
COC(=O)c1cc(Cl)ccc1[N+](=O)[O-]	0.313%
Cc1cc(N)n(-c2ccccc2)n1	-7.72%
CC(C)=CCCC(C)C=O (stereo unspecified)	0.527%
O=C(O)c1ccc2c(c1)nc(C(=O)NC1CCN(C3CC3)CC1)n2Cc1cc(-c2ccc(Cl)s2)on1	-0.956% [at 19 µM]
O=C(O)c1ccc2cc(O)ccc2c1	-1.35%
O=C1c2ccccc2C(=O)C1c1ccc2cc(S(=O)(=O)O)cc(S(=O)(=O)O)c2n1	-18.3%
COC(=O)/C=C/C(C)=C\C=C\C(C)=C\C=C\C=C(C)\C=C\C=C(C)\C=C\C(=O)O	-2.27%
CC(=O)OCC(=O)[C@@]1(O)CC[C@H]2[C@@H]3CCC4=CC(=O)C=C[C@]4(C)[C@@]3(F)[C@@H](O)C[C@@]21C	-1.1% [at 42.5 µM]
N#Cc1ccc(CC(=O)c2cccc(C(F)(F)F)c2)cc1	-1.16%
CC1(COc2ccc(CC3SC(=O)NC3=O)cc2)CCCCC1 (stereo unspecified)	-1.67% [at 42.5 µM]
Cc1ccc2ccccc2c1[N+](=O)[O-]	0.0537%
C[C@H]1C[C@H]2[C@@H]3CCC4=CC(=O)C=C[C@]4(C)[C@@]3(F)[C@@H](O)C[C@]2(C)[C@@]1(O)C(=O)COP(=O)(O)O	0.341%
CO[C@@H]1[C@@H](O[C@@H]2O[C@H](C)[C@@H](O[C@H]3C[C@@](C)(O)[C@@H](O)[C@H](C)O3)[C@H](N(C)C)[C@H]2O)[C@@H](CC=O)C[C@@H](C)[C@@H](O[C@@H]2CC[C@H](N(C)C)[C@@H](C)O2)/C=C/C=C/C[C@@H](C)OC(=O)C[C@H]1OC(C)=O	1.91% [at 42.5 µM]
O=C(N[C@@H](Cc1ccccc1)[C@@H](O)C(=O)N1C[C@@H](O)[C@@H](O)C1)c1cc2cc(Cl)ccc2[nH]1	0.109%
CCC(C(=O)O)c1ccc(N2Cc3ccccc3C2=O)cc1 (stereo unspecified)	-11.5% [at 42.5 µM]
O=[N+]([O-])c1ccc(Cl)cc1Cl	0.752%

Assay: Caspase-3/7 induction in CHO-K1 cells by small molecules, qHTS cell viability counter screen (AID 1346979); note: nearly all actives have a fitted effect of over 35% in size; note: potency is the fitted concentration of half-maximal effect
Conditions: CellTiter-Fluor fluorescence, 17 h; series mostly up to 92.4 µM; activity change, negative = cytotoxicity: at the top concentration
How it was run: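 Seeding: 1,500 CHO-K1 cells/well. Rest: 5hr, 37C. Treatment: compounds in DMSO, 16hr. Read: CellTiter-Fluor, 1hr, fluorescence.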

Structure (SMILES)	activity change, negative = cytotoxicity	Potency
CC(C(=O)O)c1ccc2c(c1)Cc1cccnc1O2 (stereo unspecified)	10.3% [at 42.5 µM]	–
Nc1ccccc1Nc1ccccc1	–	27.4 µM (active)
O=S(=O)(O)c1cc(Cl)c(Cl)cc1Cl	14.3%	–
C=CC(=O)NC(C)(C)C	1.14%	–
C=CC(C)(O)CC/C=C(/C)CCC=C(C)C (stereo unspecified)	-7.42%	–
Cc1ccc(Cl)c(OCC(O)CNC(C)(C)C)c1 (stereo unspecified)	-0.699% [at 42.5 µM]	–
CC(C)(C)c1cc(C=O)cc(C(C)(C)C)c1O	-11.8% [at 42.5 µM]	–
C(/C=C/C=C/Nc1ccccc1)=Nc1ccccc1	5.27%	–
CCCCCCCCCCCCCCCCCCCl	-4.93% [at 8.39 µM]	–
C=C[Si]1(C)O[Si](C)(C=C)O[Si](C)(C=C)O[Si](C)(C=C)O1 (stereo unspecified)	-0.116%	–
CCc1ccc(C(=O)C(C)CN2CCCCC2)cc1 (stereo unspecified)	1.44% [at 42.5 µM]	–
O=C(OCCOCCOCCOC(=O)c1ccccc1)c1ccccc1	-4.78%	–
O=C(O)CCc1nc2ccccc2[nH]1	0.912% [at 42.5 µM]	–
CCc1c(C)[nH]c2c1C(=O)C(CN1CCOCC1)CC2 (stereo unspecified)	1.5% [at 42.5 µM]	–
C[C@H](CN1CCCC1)C(=O)c1ccc(C(F)(F)F)cc1	1.54% [at 42.5 µM]	–
O=C1OC(=O)C2CC=CCC12 (stereo unspecified)	4.45%	–
CC(C)Oc1ccccc1O	9.2%	–
c1ccc(-c2ccc(-c3ccccc3)cc2)cc1	11.6% [at 19 µM]	–
COC(=O)c1cc(Cl)ccc1[N+](=O)[O-]	1.27%	–
Cc1cc(N)n(-c2ccccc2)n1	7.06%	–
CC(C)=CCCC(C)C=O (stereo unspecified)	6.55%	–
O=C(O)c1ccc2cc(O)ccc2c1	8.75%	–
O=C1c2ccccc2C(=O)C1c1ccc2cc(S(=O)(=O)O)cc(S(=O)(=O)O)c2n1	–	33.1 µM (active)
COC(=O)/C=C/C(C)=C\C=C\C(C)=C\C=C\C=C(C)\C=C\C=C(C)\C=C\C(=O)O	-9.3%	–
N#Cc1ccc(CC(=O)c2cccc(C(F)(F)F)c2)cc1	-0.606%	–
Cc1ccc2ccccc2c1[N+](=O)[O-]	0.97%	–
C[C@H]1C[C@H]2[C@@H]3CCC4=CC(=O)C=C[C@]4(C)[C@@]3(F)[C@@H](O)C[C@]2(C)[C@@]1(O)C(=O)COP(=O)(O)O	-0.83%	–
CO[C@@H]1[C@@H](O[C@@H]2O[C@H](C)[C@@H](O[C@H]3C[C@@](C)(O)[C@@H](O)[C@H](C)O3)[C@H](N(C)C)[C@H]2O)[C@@H](CC=O)C[C@@H](C)[C@@H](O[C@@H]2CC[C@H](N(C)C)[C@@H](C)O2)/C=C/C=C/C[C@@H](C)OC(=O)C[C@H]1OC(C)=O	-4.11% [at 42.5 µM]	–
O=C(N[C@@H](Cc1ccccc1)[C@@H](O)C(=O)N1C[C@@H](O)[C@@H](O)C1)c1cc2cc(Cl)ccc2[nH]1	-8.14%	–
O=[N+]([O-])c1ccc(Cl)cc1Cl	-0.208%	–
